Pf Dd2 inh: P. falciparum Dd2 growth inhibitors, primary screen, SYBR Green fluorescence, single dose replicates | 72 h; active compounds read low | activity change, % at 10 µM | hit rate 2.3% among 94,000; in the data active = activity change below about -80%; inconclusive = no clear call, values can overlap the other calls
T cruzi growth-1: T. cruzi intracellular proliferation inhibitors, primary screen, cell-based, beta-gal Tulahuen parasites, NIH3T3 host, luminescence; T. cruzi beta-gal in NIH3T3, GalScreen luminescence, 90 h; AID 624255, 2012; inhibition, % at 8.34 µM; hit rate 5.9% among 77,000;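 active = mean inhibition above about 93%, with at least 55% of replicates each passing it, limit read from the data, passing the limit was not always enough; inconclusive = only one of those two conditions holds; inactive = neither condition holds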
C diff HTS: C. difficile growth inhibitors, primary screen, HTS; growth activity, negative = inhibition, % at 16 µg/mL (by protocol); hit rate 0.25% among 86,000; AID 1259249, 2017; Clostridium difficile clinical isolate growth, OD600, 24 h; active compounds read low;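 active = mean growth activity at or below -80% and every replicate also at or below -80%; inconclusive = mean at or below -80% but some replicate above -80%; inactive = mean growth activity above -80%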;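 also: 0% = DMSO wells and -100% = levofloxacin 16 µg/mL wells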
T cruzi growth-2: T. cruzi intracellular proliferation inhibitors, confirmation, cell-based, NIH3T3 host, beta-gal parasite, luminescence, cherry-pick. inhibition, % at 8.35 µM. hit rate 72% among 5,600. shares compounds with T cruzi growth-1. T. cruzi beta-gal in NIH3T3, GalScreen luminescence, 90 h. AID 651739, 2012;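 active = mean replicate inhibition above about 95% and at least 55% of replicates individually reaching it, limit read from the data; inconclusive = only one of the two criteria is met; inactive = neither criterion is met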
T cruzi growth-3: inhibitors of intracellular T. cruzi replication, confirmation, NIH3T3 host cells, beta-gal parasites, cherry-pick, set 2; shares compounds with T cruzi growth-1; T. cruzi beta-gal in NIH3T3, GalScreen luminescence, 90 h; inhibition, % at 2.09 µM; hit rate 21% among 5,600; AID 651740, 2012;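 active = mean inhibition above about 95%, with at least 55% of replicates also reaching it, limit read from the data; inconclusive = meets just one of the two conditions; inactive = meets neither condition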;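 also: plate controls were neutral control median for no effect and positive control median for full effect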
3T3 cytotox: cytotoxicity in mouse NIH/3T3 fibroblasts, confirmation, cytotoxicity control for T. cruzi proliferation inhibitor project, cell-based, cherry-pick, single point | shares compounds with T cruzi growth-1 | NIH/3T3 viability, CellTiter-Glo ATP luminescence, 90 h | cytotoxicity (signal decrease), % at 8.35 µM | hit rate 14% among 5,600;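 active = mean signal decrease across replicates above about 35% based on untreated-well scatter, with enough replicates individually passing, limit read from the data; inconclusive = no rule stated though some were filed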;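 also: 0% = median of neutral control wells and 100% = median of positive control wells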
NIH3T3 tox 2: NIH/3T3 fibroblast cytotoxicity, confirmation, cytotoxicity control, cell-based, cherry-pick, single point, set 2; hit rate 56% among 5,600; NIH/3T3 viability, CellTiter-Glo ATP luminescence, 90 h; AID 651744, 2012; shares compounds with T cruzi growth-1; inhibition, % at 24.9 µM;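 active = mean loss of cell viability signal at or above a set limit, and enough replicates individually reaching it; inconclusive = meets only the mean limit or only the replicate share; inactive = meets neither condition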;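 also: 0% = median of neutral control wells and 100% = median of positive control wells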
An asterisk follows results filed as active; ? = inconclusive; nt = not tested or not shown. Most compounds without a hit are left out; they make up all but 6.7% or so of the library.

SMILES	Pf Dd2 inh	T cruzi growth-1	C diff HTS	T cruzi growth-2	T cruzi growth-3	3T3 cytotox	NIH3T3 tox 2
CC(C)CC#Cc1ccc([C@H]2[C@H]3CN(S(=O)(=O)c4ccc(F)cc4)CCCCN3[C@H]2CO)cc1	11	116*	8	111*	95	21	12
Cc1ccc(-c2ccc3c(c2)O[C@@H](CN(C)Cc2ccc(F)cc2)[C@H](C)CN([C@@H](C)CO)S3(=O)=O)cc1	-62	?	13	96*	103*	63*	105*
CCc1cnc(N2[C@H](CO)[C@H](c3ccccc3)[C@@H]2C#N)s1	43	-8	-7	nt	nt	nt	nt
C[C@@H]1CN([C@@H](C)CO)C(=O)Cc2cc(NC(=O)CCCCCC(=O)Nc3ccccc3N)ccc2O[C@H]1CN(C)Cc1ccc2c(c1)OCO2	-41	nt	-7	nt	nt	nt	nt
CCc1cnc(N2[C@H](C#N)[C@H](c3ccccc3)[C@@H]2CO)s1	22	-6	1	nt	nt	nt	nt
CC(=O)N1CC2(C1)[C@@H](c1ccc(-c3ccccc3C)cc1)[C@@H](CO)N2C(C)=O	37	nt	13	nt	nt	nt	nt
Cc1cc(C(=O)Nc2cccc3c2O[C@@H](CN(C)C(=O)Nc2ccc4c(c2)OCO4)[C@@H](C)CN([C@@H](C)CO)C3=O)n(C)n1	-24	-173	nt	nt	nt	nt	nt
Cc1noc(C)c1NC(=O)NCC[C@H]1CC[C@H](NC(=O)Nc2cccc(F)c2)[C@H](CO)O1	-1	4	4	nt	nt	nt	nt
CO[C@@H]1CN(C)C(=O)c2ccc(NC(=O)c3ccc(F)cc3)cc2OC[C@H](C)N(C(=O)c2ccc(F)cc2)C[C@H]1C	-40	18	nt	nt	nt	nt	nt
C[C@H](CO)N1C[C@H](C)[C@@H](CN(C)S(=O)(=O)c2ccccc2F)Oc2cc(C#Cc3cccc(F)c3)ccc2S1(=O)=O	-70	107*	13	99*	116*	26	43*
N#C[C@@H]1[C@H](c2ccc(-c3cccnc3)cc2)[C@H](CO)N1C(=O)Nc1ccc(F)cc1	-27	35	23	nt	nt	nt	nt
COc1ccc(NC(=O)N(C)C[C@H]2OCCCC[C@@H](C)Oc3ccc(NC(=O)Nc4cccc5ccccc45)cc3C(=O)N([C@@H](C)CO)C[C@H]2C)cc1	-76	66	-1	nt	nt	nt	nt
O=C(NC[C@H]1N[C@H](CO)[C@@H]1c1ccc(-c2ccccc2F)cc1)c1ccccc1	2	?	36	96*	11	2	105*
CCCN1C[C@H](C)[C@@H](OC)CN(C)C(=O)c2cc(NC(=O)Nc3c(C)noc3C)ccc2OC[C@H]1C	7	-19	nt	nt	nt	nt	nt
COc1ccc2c3c(n(C)c2c1)[C@H](CO)N(C(=O)C1CCCC1)CC31CN(C(=O)CN(C)C)C1	25	nt	nt	nt	nt	nt	nt
O=C(C1CCCC1)N1CCCCN2[C@@H](CO)[C@H](c3ccc(C#CC4CC4)cc3)[C@@H]2C1	-2	121*	30	110*	65	40*	82*
CCc1cnc(N2[C@H](C#N)[C@H](c3ccc(C#Cc4ccccc4F)cc3)[C@H]2CO)s1	-53	100*	4	91	106*	-9	95*
C[C@@H]1CCCCO[C@H](CN(C)C(=O)Nc2ccccc2)[C@@H](C)CN([C@H](C)CO)C(=O)c2cc(NC(=O)Cc3ccccc3)ccc2O1	-12	-7	nt	nt	nt	nt	nt
C[C@H](CO)N1C[C@H](C)[C@H](CN(C)C(=O)c2ccncc2)Oc2cc(/C=C/c3ccccc3)ccc2S1(=O)=O	3	103*	-2	97*	80	19	59*
CN(C)C(=O)[C@H]1[C@H](CO)[C@H]2Cn3c(cccc3=O)[C@@H]1N2C(=O)c1ccc(F)cc1	nt	185*	6	4	-5	-17	-8
O=S(=O)(NC[C@@H]1CC[C@@H]2[C@@H](CN2CC(c2ccccc2)c2ccccc2)O1)c1ccccc1F	-5	nt	nt	nt	nt	nt	nt
COc1ccc(NC(=O)N(C)C[C@@H]2Oc3ccc(NS(=O)(=O)c4cn(C)cn4)cc3C(=O)N([C@H](C)CO)C[C@@H]2C)cc1	33	69	-4	nt	nt	nt	nt
C[C@H]1CN([C@@H](C)CO)C(=O)Cc2cc(NC(=O)Cc3cn(C)c4ccccc34)ccc2O[C@@H]1CN(C)Cc1ccc(-c2ccccc2)cc1	-30	98*	-2	103*	82	20	20
Cc1noc(C)c1S(=O)(=O)Nc1ccc2c(c1)C(=O)N([C@H](C)CO)C[C@@H](C)[C@@H](CN(C)C(=O)CCCN(C)C)OCCCC[C@@H](C)O2	-22	-9	1	nt	nt	nt	nt
C[C@H](CO)N1C[C@H](C)[C@H](CN(C)Cc2ccc(C(F)(F)F)cc2)Oc2c(NC(=O)C3CCCCC3)cccc2C1=O	-30	-72	16	nt	nt	nt	nt
SMILES	Pf Dd2 inh	T cruzi growth-1	C diff HTS	T cruzi growth-2	T cruzi growth-3	3T3 cytotox	NIH3T3 tox 2
C[C@@H]1CCCCO[C@H](CN(C)C(=O)C2CCCCC2)[C@@H](C)CN([C@@H](C)CO)C(=O)c2cc(NC(=O)CCC(F)(F)F)ccc2O1	-77	-42	-4	nt	nt	nt	nt
Cc1cccc(S(=O)(=O)N2C[C@@H]3[C@H](c4ccccc42)[C@@H](CO)N3CC2CCCC2)c1	-64	61	50	nt	nt	nt	nt
C/C=C/c1ccc([C@@H]2[C@@H](CO)N3CCCCN(C(=O)Nc4ccc(F)cc4)C[C@@H]23)cc1	-36	97*	37	108*	39	17	74*
O=C(C[C@@H]1CC[C@H](NC(=O)Cc2cccnc2)[C@@H](CO)O1)Nc1ccc(-c2ccccc2)cc1	-16	-39	nt	nt	nt	nt	nt
Cc1noc(C)c1NC(=O)Nc1ccc2c(c1)C(=O)N([C@H](C)CO)C[C@H](C)[C@H](CN(C)Cc1ccc(Cl)c(Cl)c1)OCCCC[C@@H](C)O2	-9	28	1	nt	nt	nt	nt
C[C@H]1CN([C@@H](C)CO)C(=O)c2cc(C3=CCCC3)cnc2O[C@@H]1CN(C)C(=O)Nc1ccc(F)cc1	-74	nt	-13	nt	nt	nt	nt
Cc1ccc(S(=O)(=O)N(C)C[C@H]2Oc3c(NC(=O)c4ccncc4)cccc3C(=O)N([C@H](C)CO)C[C@@H]2C)cc1	-7	7	-6	nt	nt	nt	nt
COc1ccc(S(=O)(=O)N(C)C[C@H]2OCCCC[C@@H](C)Oc3ccc(NS(=O)(=O)c4ccc(Cl)cc4)cc3C(=O)N([C@H](C)CO)C[C@@H]2C)cc1	-28	nt	-18	nt	nt	nt	nt
C[C@H](CO)N1C[C@H](C)[C@@H](CN(C)C(=O)NC2CCCCC2)Oc2ccc(NS(=O)(=O)c3ccc(Cl)cc3)cc2CC1=O	0	nt	4	nt	nt	nt	nt

From PubChem
